Reference: PubChem BioAssay (NCATS)
Inconclusive results are not listed. A number with no mark means an inactive call. Activity calls are given as the source filed them. The call rests on the fitted dose curve.

Assay: Cell Viability - MRC5 (AID 434);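 further: potency reflects cytotoxicity seen as loss of intracellular ATP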
Details: MRC5 lung fibroblast viability, qHTS
Excerpt: NIH Chemical Genomics Center [NCGC]
NIH Molecular Libraries Screening Centers Network [MLSCN]
National Institutes of Environmental Health Sciences [NIEHS]
National Toxicology Program [NTP]
We have developed a 1536-well cell-based assay for quantitative high throughput screening (qHTS) against a number of cell lines to determine in vitro cytotoxicity of small molecules. This particular assay uses the MRC5 cell line which is derived from normal human lung fibroblasts.
NCGC Assay Protocol Summary:
The CellTiter-Glo luminescent cell viability assay (Promega) is a homogeneous method to measure the number of viable cells in culture. The end point readout of this assay is based on quantitation of intracellular ATP, an indicator of metabolic activity, using the luciferase reaction. Luciferase catalyzes the oxidation of beetle Luciferin to oxyluciferin and light in the presence of ATP. The luminescent signal is proportional to amount of ATP present.
Using the CellTiter-Glo luminescent cell viability assay, the amount of cellular ATP was measured in the MRC5 cell line with complete culture medium following compound treatment for 40 hours. The assay was performed in opaque white Kalypsys 1536-well plates. In the screen, tamoxifen and doxorubicin were used as positive controls. Library compounds were measured for their ability to cause acute toxicity in the cell line, as reflected by a decrease in intracellular ATP levels, in a concentration-dependent manner. Data were normalized to the controls for basal activity (DMSO only) and 100% inhibition (100 uM tamoxifen). AC50 values were determined from concentration-response data modeled with the standard Hill equation.
qHTS protocol for CellTiter Glo MRC5 cellular assay
[Step] [Parameter] [Value] [Description]
1. Reagent; 5 uL; 1500 MRC5 cells/well
2. Time; 5 hr; 37 °C incubation
4. Controls; 23 nL; Tamoxifen 0.34 uM to 100 uM & Doxorubicin 0.02 nM to 100 uM
5. Time; 40 hr; 37 °C incubation
6. Reagent; 5 uL; CellTiter Glo reagent
7. Time; 20 min; Room Temperature
8. Detection; Luminescence; Viewlux plate reader
Keywords: cell viability, cytotoxicity, MRC5 cell line, luminescence, NTPHTS, NTPHTS_NCGC, NIEHS, EPA, DSSTox, MLSMR, MLSCN, NIH Roadmap, qHTS, NCGC
Potency means the concentration at half of the fitted maximal effect.

SMILES | Potency
C/C=C(/C)C#N | > 92 µM
C=C(C)C1CC=C(C)C(OC(C)=O)C1 (stereo not given) | > 92 µM
O=C1OC(=O)c2c(Cl)c(Cl)c(Cl)c(Cl)c21 | > 92 µM
CC(C)(O)CCC(C)(C)O | > 92 µM
[O-]/[N+](=N\O)c1ccccc1 | > 92 µM
Cc1ccc2nc(-c3ccc(N)cc3)sc2c1S(=O)(=O)O | > 92 µM
O=[N+]([O-])c1ccc2nc[nH]c2c1 | > 92 µM
COC(=O)CC#N | > 92 µM
COc1ccccc1[N+](=O)[O-] | > 92 µM
C[C@@H]1CC2(OC3C[C@@]4(C)C5=CC[C@H]6C(C)(C)C(O[C@@H]7OC[C@@H](O)[C@H](O)[C@H]7O)CC[C@@]67C[C@@]57CC[C@]4(C)C31)OC(O)C1(C)OC21 (stereo not given in full) | > 92 µM
CC(=O)OC(C)=O | > 92 µM
O=C1CCCCC1 | > 92 µM
Cc1c(C(=O)O)cccc1[N+](=O)[O-] | > 92 µM
CCN(Cc1ccccc1)c1ccccc1 | > 92 µM
CC(=O)c1ccc([N+](=O)[O-])cc1 | > 92 µM
S=C([S-])NCCNC(=S)[S-].[Zn+2] | > 92 µM
NCCCCCCN | > 92 µM
ClC/C=C/CCl | > 92 µM
O=Cc1ccc(C(=O)O)cc1 | > 92 µM
CC(C)CO | > 92 µM

SMILES | Potency
Cc1cc([N+](=O)[O-])ccc1N | > 92 µM
O=C(O)c1cccc([N+](=O)[O-])c1 | > 92 µM
CC(C)=C1CCC(C)CC1=O (stereo not given) | > 92 µM
Cc1ccc(Cl)cc1N | > 92 µM
CC(=O)C1(C)CC2=C(CCCC2(C)C)CC1C (stereo not given) | > 92 µM
O=C(O)c1ccc(Cl)c(Cl)c1 | > 92 µM
CNC(=O)c1ccccc1 | > 92 µM
CC1(N)CCC(C(C)(C)N)CC1 (stereo not given) | > 92 µM
CC(CCl)OC(C)CCl (stereo not given) | > 92 µM
O=Cc1c(Cl)cccc1Cl | > 92 µM
O=[N+]([O-])c1cccc(C(F)(F)F)c1 | > 92 µM
CC1=C(/C=C/C(C)=C/C=C/C(C)=C\C=O)C(C)(C)CCC1 | 39.8 µM (active)
Cc1nc2ccc(Cl)cc2[nH]1 | > 92 µM
CC(=O)Nc1ccc(N)cc1 | > 92 µM
C=C(C)C(=O)OCC(C)C | > 92 µM
Nc1cc(Cl)c(N)c(Cl)c1 | > 92 µM
CSCCC=O | > 92 µM
COC(=O)CCCC(=O)OC | > 92 µM
Cc1cccc2ccccc12 | > 92 µM
CCCCCCCN | > 92 µM
